# Results as given in publication PMC5540273 (PLoS ONE, 2017).
# Legend:
# NIK = tested on: T1, NIK
# T1 construct: gene MAP3K14
# NIM1 = tested on: T2, NIM1
# T2 construct: gene MGC42105
# 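Further: kd values determined as follow-up on hits from a single-replicate KINOMEscan panel screen.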
structure (smiles),measurement,setting,value
CCc1nc(-c2cccc(C)c2)c(-c2ccncc2)s1,Kd,NLK,0.18 µM
Nc1n[nH]c2nnc(-c3ccccc3)c(-c3ccccc3)c12 [GW554060],Kd,NIK,> 10 µM
COc1ccc(-c2cc3c(C)nc(N)nc3n([C@H]3CC[C@H](O)CC3)c2=O)cn1,Kd,MYLK,> 10 µM
Nc1ncnc2c1ncn2-c1ccc(Cl)cc1 [AH2635],Kd,NIK,> 10 µM
COC(=O)c1c(-c2ccccc2)c2cc(Br)ccc2c(=O)n1Cc1ccc(NC(=O)CCC(=O)O)cc1,Kd,MYO3A,> 10 µM
COc1cc(Nc2nccc(N3CCC(NC(=O)C(C)c4ccc(Cl)cc4)C3)n2)cc(OC)c1OC (stereo not drawn) [GSK1379757],Kd,NEK5,0.74 µM
COc1cc2nccc(Nc3ccc(OCc4ccc(NC(C)=O)cc4)cc3)c2cc1OC.Cl [GW440135],Kd,NEK7,> 10 µM
same,Kd,NEK9,> 10 µM
COc1cccc(C2=C(N(C)c3ccccc3)C(=O)NC2=O)c1 [SB-334865],Kd,NIK,> 10 µM
COc1cc(Nc2nccc(N3CCC(NC(=O)C4COc5ccccc5O4)C3)n2)cc(OC)c1OC (stereo not drawn) [GSK1379761],Kd,NEK5,0.37 µM
COC(=O)c1c(-c2ccccc2)c2cc(C)ccc2c(=O)n1Cc1ccccc1,Kd,NIK,> 10 µM
OCCCNc1nccc(-c2c(-c3cccc(C(F)(F)F)c3)nn3cc(C(F)(F)F)ccc23)n1 [GW630813],Kd,NLK,0.23 µM
Cc1c(Cn2c(C)nn3c(=O)cc(N4CCO[C@H](C)C4)nc23)cccc1C(F)(F)F [GSK2373690],Kd,MYLK4,> 10 µM
Cc1ccc(-c2ccc3c(ccc4sc5c(c43)NC[C@@H](C)N=C5N(C)C)n2)cn1,Kd,MYLK4,> 10 µM
CCc1ccc(-c2ccc3c(c2)-c2nn(C)cc2S(=O)(=O)N3C)cc1,Kd,MYO3A,> 10 µM
CCCC(=O)Nc1n[nH]c2ncc(-c3cccc4ccccc34)cc12 [SB-642057],Kd,NEK10,> 10 µM
COc1cc(Nc2ccnc3ccc(C(F)(F)F)cc23)cc(OC)c1OC [GW577382],Kd,NIM1,> 10 µM
O=C1NC(=O)C(c2ccccc2)=C1Nc1cccc(O)c1 [SB-390534],Kd,NIM1,> 10 µM
